From PubChem BioAssay
Shn3 3UTR inh: reduction of Shn3 3'UTR firefly luciferase signal, primary screen, Schnurri-3 inhibitor project, cell-based, Clone20 osteoblasts, set 2; 360,000 compounds, 0.52% hits; inhibition, % at 12.5 µM; AID 588674, 2011; Clone20 osteoblast Shn3 3'UTR firefly luciferase, 24 h;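 active = mean inhibition of at least 75% with every replicate also reaching 75%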;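 also: 0% = median of neutral control wells and 100% = pilot-screen positive control compound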
Peg3 prom inh: Peg3 promoter-driven luciferase inhibitors, primary screen, cell-based, HeLa, luciferase luminescence; AID 588405, 2011; inhibition, % at 20 µM; HeLa PEG-Prom luciferase reporter, overnight; 360,000 compounds, 1.7% hits;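 active = inhibition of at least 50% at 20 µM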
LMP1 NFkB inh: EBV LMP1-driven NF-kappaB luciferase reporter inhibitors, primary screen, cell-based, luminescence, single point; LMP1-induced NF-kappaB luciferase reporter cells; inhibition, % at 12.5 µM; 350,000 compounds, 0.69% hits; AID 504558, 2011; in the data active = inhibition above about 41%;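 also: 0% = neutral control wells and 100% = reference inhibitor control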
CF NFkB block: inhibitors of PAF-induced NF-kB signaling, primary screen, cell-based, GFP fluorescence, uHTS; KKLEB NF-kB-GFP reporter, GFP fluorescence overnight; inhibition, % at 5 µM; 360,000 compounds, 0.86% hits;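 active = at least 50% inhibition at 5 µM, scaled per plate between neutral and stimulator controls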;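 also: PAF is a Pseudomonas aeruginosa culture filtrate used as stimulus; plate controls were PAF-stimulated DMSO wells for no effect and unstimulated DMSO wells for full effect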
HIF-2a inh: HIF-2a reporter inhibitors, primary screen, luminescence, 786-0 RCC cells | inhibition, % at 18.8 µM | 360,000 compounds, 0.72% hits | 786-0 RCC cells HIF-2a reporter, luciferase luminescence, overnight;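 active = inhibition of the luminescence signal of 40% or more relative to plate controls, in a single-dose primary screen at 18.75 µM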
KKLEB cytotox: cytotoxicity in KKLEB CF airway cells, primary screen, cytotoxicity control for CF NF-kB inhibitor project, cell-based, uHTS, fluorescence assay plates | activity change (cytotoxicity), % at 5 µM | KKLEB CF airway cells viability, ATPlite luminescence, overnight; hits give low values; cells stimulated with P. aeruginosa culture filtrate | AID 602141, 2011 | 360,000 compounds, 0.36% hits;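 active = corrected activity change at or below -50% at 5 µM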
CF NFkB conf: inhibitors of PAF-induced NF-kB signaling, retest, confirmation, cell-based, GFP fluorescence, single concentration. 1,300 compounds, 64% hits. AID 602472, 2012. KKLEB CF airway cells, overnight. inhibition, % at 5 µM. shares compounds with CF NFkB block; in the data active = inhibition above about 40%;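 also: stimulus PAF is a Pseudomonas aeruginosa filtrate and not platelet activating factor; plate controls were DMSO wells with stimulus for no effect and unstimulated DMSO wells for full effect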
An asterisk follows results filed as active; nt = no result shown. This is a sample that favours compounds with a hit; in the whole collection about 2.9% have one here.

SMILES | Shn3 3UTR inh | Peg3 prom inh | LMP1 NFkB inh | CF NFkB block | HIF-2a inh | KKLEB cytotox | CF NFkB conf
COc1cc2c(c(OC)c1OC)-c1ccc(OC)c(=O)cc1[C@@H](NC(C)=O)CC2 | -0.7 | -19.2 | -1.8 | 41.7 | 11.7 | 16.4 | nt
COc1ccc(-c2cncnc2-c2ccc(OC)cc2O)cc1 | 0.5 | 7.6 | 21.6 | 61.9* | 19.1 | -8.8 | 82.9*
CCCCCCCC[n+]1cccc(C(=O)N(CC)CC)c1 | -1.0 | 13.6 | -2.1 | 6.7 | 17.8 | -4.7 | nt
CCOC(=O)Cc1csc(NS(=O)(=O)c2ccc(C(F)(F)F)cc2)n1 | nt | 12.4 | nt | -5.3 | 10.1 | -13.0 | nt
Clc1cccc(Cc2c(-c3ccco3)nc3ccc(Cl)cn23)c1 | -7.5 | -11.0 | nt | 69.5* | 18.0 | -14.0 | -50.0
COCCNc1nc(Oc2cncc(Cl)c2)c2sccc2n1 | 11.6 | 16.6 | nt | 62.3* | 7.9 | -19.9 | 78.1*
COc1ccccc1NC(c1cccnc1)c1ccc2cccnc2c1O (stereo unspecified) | 33.5 | 36.4 | -7.3 | 23.2 | 20.1 | -20.3 | nt
CS(=O)(=O)c1ccc2nc(NC(=O)Nc3cccc(Cl)c3)sc2c1 | -2.8 | -60.2 | -8.8 | 63.5* | -133.6 | -32.4 | 66.0*
Cc1sc2ncnc(N/N=C/c3ccc(O)cc3)c2c1C | -10.0 | -101.7 | 5.1 | -5.0 | -125.7 | 12.7 | nt
COc1ccccc1Cc1c(-c2cccc(Br)c2)nc2c(C)cc(Br)cn12 | -9.1 | -24.0 | nt | 55.1* | -173.0 | -6.3 | 5.4
COC(=O)C[C@@H]1CC[C@@H](NC(=O)C2CCC2)[C@@H](CO)O1 | nt | nt | nt | nt | 1.4 | nt | nt
O=C(N/N=C/c1cccc([N+](=O)[O-])c1)c1ccc(COc2ccccc2-c2ccccc2)cc1 | 11.7 | -24.6 | -12.9 | 5.8 | -10.2 | -10.6 | nt
Cc1cccc(N(C(=O)c2csnn2)C(C(=O)NC2CCCCC2)c2ccncc2)c1 (stereo unspecified) | 9.5 | 1.3 | -5.9 | 14.3 | 4.8 | 9.4 | nt
CC(=O)N1CCc2c(sc(NC(=O)c3ccc([N+](=O)[O-])o3)c2C(N)=O)C1 | 99.5* | 97.2* | -25.5 | 95.6* | -64.7 | -30.2 | 31.1
CCOc1ccc(NS(=O)(=O)c2ccc3ncsc3c2)cc1 | -16.0 | 13.1 | 4.1 | 14.1 | 16.6 | -15.8 | nt
COc1ccc(COC(=O)C2=C(C)NC(=O)NC2c2ccc(OC)cc2)cc1 (stereo unspecified) | 12.7 | 33.5 | 4.2 | 52.8* | 26.5 | 7.8 | 51.2*
CC(C)c1ccccc1NC(=O)COC(=O)c1c2c(nc3ccccc13)CCN(Cc1ccccc1)C2 | 16.9 | 57.4* | 13.5 | 75.1* | 11.8 | -17.1 | 72.8*
COc1ccc(-n2nnnc2C(c2cccc3ccccc23)N2CCN(C/C=C/c3ccccc3)CC2)cc1 (stereo unspecified) | 32.6 | -3.3 | nt | 21.5 | -12.8 | -19.4 | nt
CCCN1C(=O)S/C(=C/c2ccc(N3CCOCC3)o2)C1=O | 20.3 | -142.1 | -12.9 | -3.1 | -238.9 | 3.5 | nt
CN1CCN(S(=O)(=O)Cc2ccc(Cl)cc2)CC1 | nt | 3.0 | 4.3 | 5.4 | 11.3 | -5.6 | nt
C=C1CCC[C@]2(C)C[C@H]3OC(=O)C(CN(Cc4ccc(OC)c(OC)c4)CC(C)O)[C@H]3CC12 (stereo partly specified) | 2.2 | -34.7 | 0.5 | 56.2* | 5.4 | -6.2 | 47.4*
CCCCOC(=O)Nc1ccc(S(=O)(=O)Nc2nc(C)cc(C)n2)cc1 | 9.9 | 9.1 | 1.2 | 53.3* | 21.1 | 1.9 | 39.0
O=C(NCc1ccccc1)C(c1ccc(F)cc1)N1CCN(c2ccccc2F)CC1 (stereo unspecified) | nt | nt | nt | nt | 4.2 | nt | nt
CC(C)Cn1c(C(C)C)nc([N+](=O)[O-])c1S(=O)(=O)c1ccc(F)cc1 | 19.1 | 33.8 | -18.0 | 58.5* | 37.4 | -35.8 | 5.2
CN(C)C(=O)N1CCN(S(=O)(=O)c2ccc3ccccc3c2)CC1 | 10.1 | 11.2 | -0.1 | -15.9 | 7.9 | 5.8 | nt
SMILES | Shn3 3UTR inh | Peg3 prom inh | LMP1 NFkB inh | CF NFkB block | HIF-2a inh | KKLEB cytotox | CF NFkB conf
Cc1ccc(NC(=O)c2cc(NC(=O)c3ccco3)ccc2N2CCOCC2)cc1 | 22.1 | -0.5 | 3.8 | 0.5 | -0.5 | -6.8 | nt
Cc1ccc(Cc2c(-c3ccco3)nc3c(C)cc(Br)cn23)cc1 | -13.6 | -59.8 | nt | 51.3* | -1.0 | -15.7 | -14.0
Cc1cc(C(=O)Cn2nnc3ccccc3c2=O)c(C)n1Cc1cccs1 | -16.7 | -127.9 | -30.6 | -0.2 | -72.0 | -29.7 | nt
Cc1ccc2c(c1)C(=O)C(=O)N2Cc1ccc(C(F)(F)F)cc1 | -0.9 | 3.2 | 1.8 | 55.0* | -12.5 | -18.2 | 71.9*
Cc1cccc(Nc2ncnc(N)c2[N+](=O)[O-])n1 | 7.9 | -34.5 | 5.8 | 28.8 | -2.0 | 13.9 | nt
COc1ccc(-c2noc(N3CCC(C(=O)Nc4cccc(OC)c4)CC3)n2)cc1 | 16.0 | -10.2 | 1.0 | 23.0 | -76.3 | 5.8 | nt
Oc1c(C(c2ccccc2)N2CCOCC2)ccc2ccccc12 (stereo unspecified) | 10.9 | 55.7* | -0.7 | 79.0* | 9.9 | -44.4 | -12.7
CCOc1ccccc1C(=O)NCCN1CCC(n2c(=O)[nH]c3ccccc32)CC1 | nt | nt | nt | nt | -22.3 | nt | nt
CC(=O)Nc1ccc(S(=O)(=O)Nc2cccc(-c3ccc4nncn4n3)c2)cc1 | 0.8 | 7.5 | -7.4 | -6.5 | 4.8 | 2.2 | nt
Cc1c(Cl)cccc1N=C1SCCN1C(=O)CN1C(=O)NC2(CCCC2)C1=O | -20.3 | 15.2 | 5.7 | 52.9* | -5.4 | -30.6 | 40.0*
COc1ccc(OC)c(NC(=O)C(CCSC)NS(=O)(=O)c2cccs2)c1 (stereo unspecified) | -2.1 | 1.2 | -1.6 | -13.0 | 9.4 | 6.2 | nt
COc1ccc(-c2ccc([C@H]3[C@@H]4C=CCC[C@@]4(C)C(=O)N3Cc3ccccc3)c(F)c2)cc1OC | 37.5 | 10.0 | 7.3 | 53.0* | 27.9 | -14.7 | 33.0
